These results are taken from PubChem BioAssay AID362 (NMMLSC, 2006).

Hit rate of the full screen: of about 4,300 compounds, about 60 (1%) were called active. The sample holds actives, similar compounds and a random draw of the others, so the mix is not that of the screen. Unmarked numbers belong to inactive results.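 How the source made its calls: active means inhibition of labelled peptide binding to the formyl peptide receptor of at least 65%; inactive means the rest.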

In this test the target is fMet-Leu-Phe receptor (Homo sapiens) (UniProt P21462). Nature of the test: FPR binders displacing fluorescent formyl peptide, primary screen, U937-FPR cells, fMLFK-FITC, flow cytometry (AID 362).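 On inhibition: plate controls were buffer control wells for no effect and unlabeled fMLFF blocking peptide for full effect; higher means less cell fluorescence so more probe displaced.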 The conditions noted are these: fMLFK-FITC displacement; stronger effect = higher value, concentration not given here.
fMet-Leu-Phe receptor (Homo sapiens), sequence (P21462 whole entry, looked up): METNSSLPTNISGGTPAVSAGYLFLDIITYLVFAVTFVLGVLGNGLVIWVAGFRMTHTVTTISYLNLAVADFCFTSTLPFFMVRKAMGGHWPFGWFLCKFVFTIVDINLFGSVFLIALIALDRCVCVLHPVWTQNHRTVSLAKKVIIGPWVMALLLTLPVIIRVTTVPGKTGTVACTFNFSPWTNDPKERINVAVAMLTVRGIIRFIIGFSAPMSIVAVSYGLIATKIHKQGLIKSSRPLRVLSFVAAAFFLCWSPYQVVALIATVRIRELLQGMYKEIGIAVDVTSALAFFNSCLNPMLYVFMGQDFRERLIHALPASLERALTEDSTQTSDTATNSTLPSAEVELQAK
On to `COC(=O)c1c(-c2cc(C)ccc2C)csc1NC(=O)C1CCCCC1C(=O)O` (centres undefined), for which the inhibition is 40.4%.
On to `CCOC(=O)c1c(NC(=O)C2CCCCC2C(=O)O)sc(C)c1-c1ccc(F)cc1` (centres undefined), for which the inhibition is 57.3%.
The figure for `CC1(C)CC(=O)C2=C(C1)OC(N)=C(C#N)C2c1ccc(Cl)cc1` (centres undefined) is 7.6%; for `CCOC(=O)c1c(NC(=O)C2CCCCC2C(=O)O)sc(C)c1-c1ccc(Cl)cc1` (centres undefined) it is 77.1% (active).
`CC1=C(C(=O)OC2CCCCC2)C(c2cccc(O)c2)C2=C(CC(C)(C)CC2=O)N1` (centres undefined): the inhibition was 20.5%.
The figure for `CC(=O)Oc1ccc2c(=O)c(Oc3cc(C)cc(C)c3)c(C(F)(F)F)oc2c1` is 9.4%; for `CC1CCC(C(C)C)C(OCC(O)CN2CCC(CN3C(=O)c4cccc5cccc(c45)C3=O)CC2)C1` (centres undefined) it is 93.4% (active).
In the case of `CC(=O)N1CCc2cc(S(=O)(=O)NC(C(=O)Nc3ccccn3)C(C)C)ccc21` (centres undefined), the inhibition result was “inactive”.
On to `CCOc1cc(C2C3=C(CC(C)(C)CC3=O)OC3=C2C(=O)CC(C)(C)C3)ccc1OC(=O)c1cccc(C)c1`, for which the inhibition entry is “inactive”.
Then `COc1c(OC(C)=O)ccc(C2Nc3ccc4ccccc4c3C3=C2C(=O)CC(C)(C)C3)c1[N+](=O)[O-]` (centres undefined), with “inactive”; and `CC(=O)c1ccc(N2CCN(C(=O)c3cn(CC(C)C)c(=O)c4c3c3ccccc3n4C)CC2)cc1`, with 2.2%; and `CC(C)C(C(=O)O)N1C(=O)c2cccc([N+](=O)[O-])c2C1=O` (centres undefined), with 17.7%.
Then `O=S(=O)(NC1CCCCCCC1)c1cccc2nsnc12`, with “inactive”; and `COc1cccc(C(=O)Oc2ccc(C3C4=C(CC(C)(C)CC4=O)OC4=C3C(=O)CC(C)(C)C4)cc2OC)c1`, with “inactive”.
Then `CCOC(=O)Oc1ccc2c(=O)c(Oc3cccc(C)c3)c(C(F)(F)F)oc2c1`, with “inactive”; and `COc1ccc(C2C(C(=O)OC3CCCC3)=C(C)NC3=C2C(=O)CCC3)c(OC)c1OC` (centres undefined), with “inactive”.
Take `CC(C)Cn1cc(C(=O)N2CC(C)CC(C)C2)c2c3ccccc3n(C)c2c1=O` (centres undefined): the inhibition was 5.3%.
Then `CCCOC(=O)C1=C(C)NC2=C(C(=O)C(C(=O)OC)C(C)C2)C1c1ccc(N(C)C)cc1` (centres undefined), with 23.6%; and `CCCc1cc(=O)oc2cc(OC(C)=O)ccc12`, with 17.6%.
On to `CCCc1cc2c(=O)c(-c3nc4ccccc4s3)c(C)oc2cc1OC(C)=O`, for which the inhibition result was “inactive”.
As for `CCOC(=O)c1c(-c2ccc(C)cc2C)csc1NC(=O)C1CCCCC1C(=O)O` (centres undefined), the inhibition was 94.2% (active).
With `Cc1sc(NC(=O)C2CCCCC2C(=O)O)c(C(N)=O)c1-c1ccc(C(C)(C)C)cc1` (centres undefined), the inhibition is 70.2% (active).
In the case of `O=C(C1CCCN(S(=O)(=O)c2ccccc2)C1)N1CCCCC1` (centres undefined), the inhibition was 7.6%.
Then `CCOC(=O)c1c(-c2ccc(C)cc2)csc1NC(=O)C1CCCCC1C(=O)O` (centres undefined), with 15.5%.
